STK33 kin inh – blocks human STK33 kinase activity; Q9BYT3; ADP-Glo luminescence, MBP substrate; inhibition, % at 12.5 µM; actives 0.44% (n = 27,000); AID 2322; in the data active means inhibition above about 20%
Target sequence (Q9BYT3 whole entry, looked up): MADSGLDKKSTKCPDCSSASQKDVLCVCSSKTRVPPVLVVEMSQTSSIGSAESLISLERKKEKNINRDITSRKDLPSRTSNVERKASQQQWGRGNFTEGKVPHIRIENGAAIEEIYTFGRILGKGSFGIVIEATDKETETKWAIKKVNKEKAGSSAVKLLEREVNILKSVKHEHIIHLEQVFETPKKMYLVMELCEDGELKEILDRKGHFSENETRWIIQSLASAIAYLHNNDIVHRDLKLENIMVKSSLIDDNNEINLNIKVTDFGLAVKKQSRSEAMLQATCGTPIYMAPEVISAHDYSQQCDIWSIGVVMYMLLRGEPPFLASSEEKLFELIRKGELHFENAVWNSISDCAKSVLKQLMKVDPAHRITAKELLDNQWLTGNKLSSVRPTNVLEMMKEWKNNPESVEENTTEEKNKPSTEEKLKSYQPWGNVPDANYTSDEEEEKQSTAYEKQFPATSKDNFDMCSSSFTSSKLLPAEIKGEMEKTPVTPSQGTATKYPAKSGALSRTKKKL
ID4 SMM – ID4 (human) binding | P47928 | small molecule microarray, Flag-ID4 binding, fluorescence F/B | calls only | actives 1.2% (n = 31,000); call rule not given here;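 further: a binder raises fluorescence above local background on the spot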
Target sequence (P47928 whole entry, looked up): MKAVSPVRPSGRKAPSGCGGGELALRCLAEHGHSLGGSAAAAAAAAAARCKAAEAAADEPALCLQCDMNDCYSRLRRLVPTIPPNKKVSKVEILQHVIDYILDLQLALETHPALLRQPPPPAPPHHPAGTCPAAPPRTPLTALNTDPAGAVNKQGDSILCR
Of the large screens only hits and unclear results are named; the others gave an inactive call. Compounds with a hit are over-represented: about 1.1% of the library has one in this group of screens.

CNC[C@@H]1Oc2ncc(Br)cc2C(=O)N([C@@H](C)CO)C[C@@H]1C	none (no result: STK33 kin inh)
C[C@H]1CCCCO[C@H](CN(C)C(=O)Nc2ccccc2)[C@@H](C)CN([C@@H](C)CO)C(=O)c2cc(NS(C)(=O)=O)ccc2O1	none (no result: STK33 kin inh)
CN/C(=C/[N+](=O)[O-])NCCSCc1csc(CN(C)C)n1	ID4 SMM active
CC(C)S(=O)(=O)N[C@@H]1CCCN(Cc2ccc(OCCO)cc2)C1	none (no result: ID4 SMM)
Cc1scc(C(=O)Nc2cccc(Cn3cccn3)c2)c1-c1ccccc1	ID4 SMM active
Cc1ccc(S(=O)(=O)NC2CCN(Cc3ccc(OCCO)cc3)CC2)cc1	ID4 SMM active
COc1c(C2OCC(OC(C)=O)C(OC(C)=O)C2OC(C)=O)c(O)cc2oc(-c3ccc(OC4OC(CO)C(O)C(O)C4O)cc3)cc(=O)c12 (configuration not stated)	none
Cc1ccc(-c2nnc(N3CCN(C(=O)CSc4nc(C)cc(C)n4)CC3)c3ccccc23)cc1	ID4 SMM active
O=S(=O)(N[C@@H]1CCCN(Cc2cccc(OCCO)c2)C1)c1ccc(-c2ccccc2)cc1	none
O=C1c2ccccc2-c2n[nH]c3cccc1c23	STK33 kin inh 111
C[C@@H]1CN([C@H](C)CO)C(=O)c2cc(NC(=O)CCCN(C)C)ccc2O[C@@H]1CN(C)C(=O)Nc1cccc2ccccc12	none (no result: STK33 kin inh)
COc1ccc(S(=O)(=O)NC2CCN(Cc3ccc(OCCO)cc3)CC2)cc1	none (no result: STK33 kin inh)
COC(=O)[C@@]1(Cc2ccccc2N=[N+]=[N-])N=C(c2ccc(OCCCO)cc2)O[C@H]1c1ccccc1N=[N+]=[N-]	none (no result: ID4 SMM)
CN(C)c1ccc2c(c1)[C@@H]1C[C@@H](CC(=O)NCc3ccc4c(c3)OCO4)O[C@@H](CO)[C@@H]1O2	none (no result: STK33 kin inh)
C[C@H]1CN([C@@H](C)CO)C(=O)c2cc(-c3ccc(C(=O)N(C)C)cc3)cnc2O[C@@H]1CN(C)C	none (no result: STK33 kin inh)
C[C@@H]1CN([C@@H](C)CO)C(=O)c2cc(NS(C)(=O)=O)ccc2O[C@@H](C)CCCCO[C@@H]1CN(C)C(=O)Nc1ccccc1	ID4 SMM active (no result: STK33 kin inh)
CCCNC(=O)N(C)C[C@@H]1Oc2ncc(-c3ccc(OC)cc3)cc2C(=O)N([C@@H](C)CO)C[C@H]1C	none (no result: STK33 kin inh)
N#C/C(=C/c1ccc(O)c(O)c1)C(=O)OC/C=C/c1ccccc1	none
COc1ccccc1OCC(=O)Nc1cc(-c2nc3ccccc3[nH]2)ccc1C	ID4 SMM active
CCCCC/C=C\C/C=C\C/C=C\CCCCC(=O)O	none
Cc1ccc(-c2nc3ccccc3[nH]2)cc1NC(=O)COc1ccc(C(C)C)cc1	none
Cc1c(Cl)cccc1NC(=O)Nc1cccc(Cn2cccn2)c1	none
O=S(=O)(N[C@@H]1CCCN(Cc2cccc(OCCO)c2)C1)c1cccc(F)c1	ID4 SMM active
C[C@H]1CN([C@@H](C)CO)C(=O)c2cc(NS(C)(=O)=O)ccc2O[C@H]1CN(C)C(=O)Nc1ccccc1	none (no result: ID4 SMM)
COc1c(O)cc2oc(-c3ccc(O[C@@H]4O[C@H](CO)[C@@H](O)[C@H](O)[C@H]4O)cc3)cc(=O)c2c1O	STK33 kin inh 51
CC(=O)c1cccc(NC(=O)COc2ccccc2C(=O)Nc2ccccc2C#N)c1	none
C[C@@H]1CN([C@H](C)CO)C(=O)c2cc(-c3cccc(C(=O)N(C)C)c3)cnc2O[C@H]1CN(C)C	ID4 SMM active (no result: STK33 kin inh)
COc1ccc(NC(=O)NCc2cc(C)n(C)n2)cc1OC	none
Cc1cc(C)n2nc(SCC(=O)c3ccc4c5c(cccc35)CC4)nc2n1	none
Cc1cc(C(F)(F)F)nc(SCC(=O)N2c3ccccc3Sc3ccccc32)n1	none
C[C@H]1CN([C@@H](C)CO)S(=O)(=O)c2ccc(-c3ccncc3)cc2O[C@H]1CN(C)S(=O)(=O)c1ccccc1F	none (no result: STK33 kin inh)
O=C(CCOc1ccccc1)Nc1nc2c(ccc3ccccc32)s1	none (no result: STK33 kin inh)
Oc1cc(O)cc(/C=C/c2ccc(O)c(O)c2)c1	STK33 kin inh 74 (no result: ID4 SMM)
C[C@H](CO)N1C[C@H](C)[C@@H](CN(C)C(=O)Nc2ccc(C(F)(F)F)cc2)Oc2c(NS(=O)(=O)c3ccc(Cl)cc3)cccc2C1=O	none (no result: STK33 kin inh)
C[C@@H]1CN([C@H](C)CO)C(=O)c2cc(-c3ccc(C(=O)N(C)C)cc3)cnc2O[C@H]1CN(C)C	ID4 SMM active (no result: STK33 kin inh)
COC(=O)COc1ccc2c(=O)c(Oc3cnn(-c4ccccc4)c3)c(C(F)(F)F)oc2c1C	none
C=CCNC(=O)[C@@H]1[C@H]2C(=O)O[C@H](c3ccccc3)[C@H](c3ccccc3)N2[C@H](c2ccc(OCCO)cc2)[C@@]12C(=O)Nc1ccccc12	none (no result: ID4 SMM)
C[C@@H]1CN([C@@H](C)CO)S(=O)(=O)c2ccc(C3=CCCCC3)cc2O[C@@H]1CN(C)S(=O)(=O)c1cn(C)cn1	none (no result: STK33 kin inh)
CC1CNCCN1S(=O)(=O)c1cccc2cnccc12 (configuration not stated)	none
CC(=O)N(C)C[C@H]1Oc2ncc(C#Cc3ccc(F)cc3)cc2C(=O)N([C@H](C)CO)C[C@H]1C	none (no result: STK33 kin inh)
Cc1c(C(=O)C2C(=O)C(=O)N(Cc3cccnc3)C2c2ccc(F)cc2)cnn1-c1ccccc1 (configuration not stated)	none
N#Cc1c(NC(=O)Cn2c(=O)oc3ccccc32)sc2c1CCC2	none
O=S(=O)(N[C@@H]1CCCN(Cc2ccc(OCCO)cc2)C1)c1cccc2cccnc12	ID4 SMM active
CCCCOc1ccc(C(=O)CCN2CCCCC2)cc1	none (no result: ID4 SMM)
CC(C)C#Cc1cnc2c(c1)C(=O)N([C@@H](C)CO)C[C@H](C)[C@@H](CN(C)C(=O)c1cccnc1)O2	none (no result: STK33 kin inh)
COC(=O)C(CC#Cc1ccc2c(c1)[C@]1(C(=O)N2)[C@H](c2ccc(OCCO)cc2)N2[C@H](c3ccccc3)[C@H](c3ccccc3)OC(=O)[C@H]2[C@@H]1C(=O)N1CCCCCCC1)C(=O)OC	STK33 kin inh inconclusive
O=c1c(O[C@@H]2O[C@H](CO)[C@H](O)[C@H](O)[C@H]2O)c(-c2ccc(O)c(O)c2)oc2cc(O)cc(O)c12	none (no result: ID4 SMM)
O=c1cc(-c2ccc(O[C@@H]3O[C@H](CO)[C@@H](O)[C@H](O)[C@H]3O)cc2)oc2cc(O)cc(O)c12	STK33 kin inh 50
C[C@@H]1CN([C@H](C)CO)C(=O)c2cc(NS(C)(=O)=O)ccc2O[C@H]1CN(C)Cc1ccccc1	none (no result: STK33 kin inh)
CC1OC(OC2C(O[C@H]3OC[C@](O)(CO)[C@H]3O)COC(O[C@@H]3[C@@H](O)[C@@H](O)[C@H](OC4C(OC(=O)[C@]56CCC(C)(C)CC5C5=CCC7[C@@]8(C)C[C@H](O)[C@H](OC9OC(CO)C(O)C(O)C9O)[C@@](C)(CO)C8[C@H](O)C[C@@]7(C)[C@]5(C)CC6)OCC(O)C4O)O[C@H]3C)C2O)C(O)C(O)C1O (some centres not stated)	none
C=CCN1CCN(c2nc3ccccc3nc2C#N)CC1	ID4 SMM active
Cc1[nH]c(=O)[nH]c(=O)c1NS(=O)(=O)c1ccc2c(c1)CCCC2	none
C[C@H](CO)N1C[C@H](C)[C@@H](CN(C)Cc2cncnc2)Oc2ncc(C#Cc3ccccn3)cc2C1=O	ID4 SMM active (no result: STK33 kin inh)
C[C@@H]1CN([C@@H](C)CO)C(=O)c2cc(NC(=O)CCCN(C)C)ccc2O[C@H]1CN(C)C(=O)Nc1cccc2ccccc12	ID4 SMM active (no result: STK33 kin inh)
Brc1c(Br)c(Br)c2n[nH]nc2c1Br	STK33 kin inh 20
C[C@@H]1CCCCO[C@H](CN(C)S(=O)(=O)c2cn(C)cn2)[C@H](C)CN([C@H](C)CO)C(=O)c2cc(NS(C)(=O)=O)ccc2O1	ID4 SMM active (no result: STK33 kin inh)
C[C@@H]1CN([C@H](C)CO)C(=O)c2cc(-c3ccncc3)cnc2O[C@H]1CN(C)Cc1ccc(F)cc1	none (no result: STK33 kin inh)
CCCCC/C=C\C/C=C\CCCCCCCC(=O)NCC(=O)O	ID4 SMM active
O=S(=O)(c1cccc2cnccc12)N1CCCNCC1	STK33 kin inh 41

Bioassay records from PubChem BioAssay.
